According to the supplement of paper PMC11732987, “Enantioselective OTUD7B fragment discovery through chemoproteomics screening and high-throughput optimisation” (Communications Chemistry, 2025):

Tests used:
Assay in all cases: log2 ratio of Biotin-Ahx-Ub-VS probe labelling (fragment/DMSO); higher = less target engagement (more negative = stronger competition), active = hit call of the paper (q ≤ 0.05, log2 ratio ≤ -1)
Details in all cases: compound concentration: 200 uM; treatment time: 3 h
[1] = biological target: USP34 (UniProt Q70CQ2)
USP34, sequence (Q70CQ2 whole entry, the tested form may be a part): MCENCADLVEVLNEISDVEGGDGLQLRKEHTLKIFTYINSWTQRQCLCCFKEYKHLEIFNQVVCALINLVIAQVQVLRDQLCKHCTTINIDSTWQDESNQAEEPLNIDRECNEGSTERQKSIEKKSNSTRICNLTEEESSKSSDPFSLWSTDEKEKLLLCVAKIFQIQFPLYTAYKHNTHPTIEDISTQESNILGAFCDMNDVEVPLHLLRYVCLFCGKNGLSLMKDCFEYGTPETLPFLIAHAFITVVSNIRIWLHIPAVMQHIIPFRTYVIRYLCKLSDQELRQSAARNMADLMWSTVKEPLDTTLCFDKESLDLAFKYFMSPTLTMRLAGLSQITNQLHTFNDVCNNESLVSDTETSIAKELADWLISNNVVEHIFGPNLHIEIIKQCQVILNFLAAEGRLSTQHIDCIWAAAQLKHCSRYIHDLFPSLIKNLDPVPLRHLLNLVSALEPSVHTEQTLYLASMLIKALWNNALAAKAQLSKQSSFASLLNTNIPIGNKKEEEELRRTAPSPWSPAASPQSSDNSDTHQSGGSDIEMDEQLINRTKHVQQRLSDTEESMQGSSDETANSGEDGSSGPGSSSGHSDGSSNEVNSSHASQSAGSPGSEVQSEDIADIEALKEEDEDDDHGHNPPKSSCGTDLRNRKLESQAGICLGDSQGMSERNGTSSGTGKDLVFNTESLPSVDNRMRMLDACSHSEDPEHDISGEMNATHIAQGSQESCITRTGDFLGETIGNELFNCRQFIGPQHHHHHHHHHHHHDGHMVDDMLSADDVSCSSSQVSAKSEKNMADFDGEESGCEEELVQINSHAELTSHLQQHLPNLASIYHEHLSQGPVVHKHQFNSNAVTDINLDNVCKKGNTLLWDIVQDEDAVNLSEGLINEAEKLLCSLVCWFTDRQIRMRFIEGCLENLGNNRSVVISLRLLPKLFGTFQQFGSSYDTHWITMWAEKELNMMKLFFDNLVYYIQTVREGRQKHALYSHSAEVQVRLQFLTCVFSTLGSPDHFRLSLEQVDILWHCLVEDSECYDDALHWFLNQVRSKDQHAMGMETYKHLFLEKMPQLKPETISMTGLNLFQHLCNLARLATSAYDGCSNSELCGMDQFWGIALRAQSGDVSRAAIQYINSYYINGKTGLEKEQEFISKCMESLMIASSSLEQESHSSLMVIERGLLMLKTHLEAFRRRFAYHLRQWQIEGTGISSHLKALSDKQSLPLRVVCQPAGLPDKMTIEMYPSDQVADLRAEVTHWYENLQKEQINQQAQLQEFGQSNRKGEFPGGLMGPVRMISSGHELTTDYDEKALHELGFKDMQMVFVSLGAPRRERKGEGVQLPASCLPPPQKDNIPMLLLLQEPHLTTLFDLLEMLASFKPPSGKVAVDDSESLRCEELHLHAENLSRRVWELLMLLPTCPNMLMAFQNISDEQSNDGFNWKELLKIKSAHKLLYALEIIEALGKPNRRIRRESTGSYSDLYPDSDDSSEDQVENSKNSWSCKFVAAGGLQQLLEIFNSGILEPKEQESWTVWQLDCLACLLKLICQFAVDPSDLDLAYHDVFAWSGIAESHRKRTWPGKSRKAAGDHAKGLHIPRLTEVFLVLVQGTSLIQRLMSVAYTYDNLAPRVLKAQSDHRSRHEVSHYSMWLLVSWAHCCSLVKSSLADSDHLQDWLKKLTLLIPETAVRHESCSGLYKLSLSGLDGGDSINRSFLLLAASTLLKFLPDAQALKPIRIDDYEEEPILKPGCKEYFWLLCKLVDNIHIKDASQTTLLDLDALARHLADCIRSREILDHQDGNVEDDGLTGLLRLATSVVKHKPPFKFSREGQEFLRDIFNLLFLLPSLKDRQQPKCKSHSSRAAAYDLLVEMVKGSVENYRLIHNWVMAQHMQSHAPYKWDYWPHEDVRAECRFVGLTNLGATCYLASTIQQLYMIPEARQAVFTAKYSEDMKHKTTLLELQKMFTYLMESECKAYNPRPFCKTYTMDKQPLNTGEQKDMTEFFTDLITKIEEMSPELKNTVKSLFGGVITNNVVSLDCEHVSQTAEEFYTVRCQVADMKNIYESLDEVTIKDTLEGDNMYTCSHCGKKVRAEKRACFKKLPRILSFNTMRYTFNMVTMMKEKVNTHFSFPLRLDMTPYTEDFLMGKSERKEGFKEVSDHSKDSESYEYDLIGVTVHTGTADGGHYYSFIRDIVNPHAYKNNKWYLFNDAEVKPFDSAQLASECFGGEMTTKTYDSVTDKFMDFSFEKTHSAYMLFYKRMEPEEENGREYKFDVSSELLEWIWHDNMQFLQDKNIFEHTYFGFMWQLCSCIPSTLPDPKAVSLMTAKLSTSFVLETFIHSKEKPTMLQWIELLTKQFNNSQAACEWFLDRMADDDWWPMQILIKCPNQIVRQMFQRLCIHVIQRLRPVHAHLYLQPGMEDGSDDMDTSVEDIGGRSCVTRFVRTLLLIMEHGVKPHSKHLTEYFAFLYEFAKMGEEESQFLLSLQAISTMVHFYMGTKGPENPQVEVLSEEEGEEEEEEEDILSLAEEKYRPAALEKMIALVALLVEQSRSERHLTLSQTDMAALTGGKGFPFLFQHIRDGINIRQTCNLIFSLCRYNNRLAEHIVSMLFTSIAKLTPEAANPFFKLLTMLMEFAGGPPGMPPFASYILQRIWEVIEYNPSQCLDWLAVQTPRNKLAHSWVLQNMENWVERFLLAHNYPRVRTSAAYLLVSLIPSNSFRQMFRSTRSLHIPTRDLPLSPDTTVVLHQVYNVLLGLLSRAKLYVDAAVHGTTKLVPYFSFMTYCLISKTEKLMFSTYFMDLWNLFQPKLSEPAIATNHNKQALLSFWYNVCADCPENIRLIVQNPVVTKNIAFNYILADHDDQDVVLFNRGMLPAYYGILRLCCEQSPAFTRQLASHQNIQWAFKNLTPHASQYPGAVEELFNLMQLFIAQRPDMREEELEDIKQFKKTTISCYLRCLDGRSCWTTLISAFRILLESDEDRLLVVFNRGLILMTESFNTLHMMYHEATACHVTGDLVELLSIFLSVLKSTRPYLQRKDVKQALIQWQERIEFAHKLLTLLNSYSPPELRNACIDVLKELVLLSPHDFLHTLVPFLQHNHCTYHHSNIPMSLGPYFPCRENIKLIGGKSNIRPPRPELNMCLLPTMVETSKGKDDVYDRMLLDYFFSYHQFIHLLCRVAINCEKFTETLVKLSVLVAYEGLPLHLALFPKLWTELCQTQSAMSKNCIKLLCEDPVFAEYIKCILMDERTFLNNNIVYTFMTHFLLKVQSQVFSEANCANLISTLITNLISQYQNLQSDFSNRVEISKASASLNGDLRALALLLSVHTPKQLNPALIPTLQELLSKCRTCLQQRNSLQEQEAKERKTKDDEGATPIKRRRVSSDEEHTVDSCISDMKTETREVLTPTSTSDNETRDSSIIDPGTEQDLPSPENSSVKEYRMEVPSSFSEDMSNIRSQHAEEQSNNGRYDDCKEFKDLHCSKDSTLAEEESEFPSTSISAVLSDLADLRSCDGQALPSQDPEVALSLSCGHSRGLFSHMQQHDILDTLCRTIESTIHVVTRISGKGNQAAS
Method in brief: (§1)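 Labelling with Biotin-Ahx-Ub-VS (0.5 µM final, 1 h) followed a 3 h triplicate treatment of HEK293T lysate (495 µg per sample, Tris/CHAPS/IGEPAL buffer with protease inhibitors) with fragment at 200 µM or vehicle. Labelled DUBs were NeutrAvidin-enriched, digested with LysC and trypsin, and run by diaPASEF LC-MS/MS. The values, average log2 fragment/vehicle ratios by unpaired t-test, come from global-median-normalised Spectronaut label-free quantities. Proteins with ≥2 unique peptides were used.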

[2] = biological target: T1, USP36 (UniProt Q9P275)
T1 sequence (whole entry): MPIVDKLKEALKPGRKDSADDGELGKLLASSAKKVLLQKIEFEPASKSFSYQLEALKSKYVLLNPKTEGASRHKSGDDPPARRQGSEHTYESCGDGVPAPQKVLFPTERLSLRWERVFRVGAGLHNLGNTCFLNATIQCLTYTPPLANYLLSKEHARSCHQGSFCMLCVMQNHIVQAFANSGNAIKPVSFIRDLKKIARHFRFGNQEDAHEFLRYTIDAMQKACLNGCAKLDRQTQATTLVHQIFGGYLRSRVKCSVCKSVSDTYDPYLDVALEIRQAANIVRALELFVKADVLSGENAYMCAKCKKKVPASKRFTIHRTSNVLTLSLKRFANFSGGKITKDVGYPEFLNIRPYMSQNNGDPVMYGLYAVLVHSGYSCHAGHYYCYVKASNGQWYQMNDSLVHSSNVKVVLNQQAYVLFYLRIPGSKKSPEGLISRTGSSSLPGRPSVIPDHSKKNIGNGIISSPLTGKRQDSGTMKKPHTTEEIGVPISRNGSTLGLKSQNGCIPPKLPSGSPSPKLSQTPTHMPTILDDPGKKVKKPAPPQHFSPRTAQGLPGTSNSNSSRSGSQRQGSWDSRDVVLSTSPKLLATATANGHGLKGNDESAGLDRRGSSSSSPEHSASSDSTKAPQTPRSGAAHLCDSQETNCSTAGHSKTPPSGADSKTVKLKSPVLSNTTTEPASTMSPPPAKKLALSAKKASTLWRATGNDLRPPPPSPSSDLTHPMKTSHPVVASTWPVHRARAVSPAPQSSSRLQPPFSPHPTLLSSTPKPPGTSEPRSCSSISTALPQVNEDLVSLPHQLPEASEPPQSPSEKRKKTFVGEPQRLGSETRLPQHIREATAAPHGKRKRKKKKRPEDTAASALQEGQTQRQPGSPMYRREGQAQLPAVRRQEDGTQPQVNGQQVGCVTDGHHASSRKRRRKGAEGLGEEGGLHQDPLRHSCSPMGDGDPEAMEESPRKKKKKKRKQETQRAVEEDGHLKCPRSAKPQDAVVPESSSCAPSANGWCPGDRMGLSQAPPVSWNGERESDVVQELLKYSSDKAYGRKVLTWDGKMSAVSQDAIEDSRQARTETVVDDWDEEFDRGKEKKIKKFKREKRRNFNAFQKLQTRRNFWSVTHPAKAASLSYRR
Method in brief: as §1

[3] = biological target: T2, USP38 (UniProt Q8NB14)
T2 sequence (whole entry): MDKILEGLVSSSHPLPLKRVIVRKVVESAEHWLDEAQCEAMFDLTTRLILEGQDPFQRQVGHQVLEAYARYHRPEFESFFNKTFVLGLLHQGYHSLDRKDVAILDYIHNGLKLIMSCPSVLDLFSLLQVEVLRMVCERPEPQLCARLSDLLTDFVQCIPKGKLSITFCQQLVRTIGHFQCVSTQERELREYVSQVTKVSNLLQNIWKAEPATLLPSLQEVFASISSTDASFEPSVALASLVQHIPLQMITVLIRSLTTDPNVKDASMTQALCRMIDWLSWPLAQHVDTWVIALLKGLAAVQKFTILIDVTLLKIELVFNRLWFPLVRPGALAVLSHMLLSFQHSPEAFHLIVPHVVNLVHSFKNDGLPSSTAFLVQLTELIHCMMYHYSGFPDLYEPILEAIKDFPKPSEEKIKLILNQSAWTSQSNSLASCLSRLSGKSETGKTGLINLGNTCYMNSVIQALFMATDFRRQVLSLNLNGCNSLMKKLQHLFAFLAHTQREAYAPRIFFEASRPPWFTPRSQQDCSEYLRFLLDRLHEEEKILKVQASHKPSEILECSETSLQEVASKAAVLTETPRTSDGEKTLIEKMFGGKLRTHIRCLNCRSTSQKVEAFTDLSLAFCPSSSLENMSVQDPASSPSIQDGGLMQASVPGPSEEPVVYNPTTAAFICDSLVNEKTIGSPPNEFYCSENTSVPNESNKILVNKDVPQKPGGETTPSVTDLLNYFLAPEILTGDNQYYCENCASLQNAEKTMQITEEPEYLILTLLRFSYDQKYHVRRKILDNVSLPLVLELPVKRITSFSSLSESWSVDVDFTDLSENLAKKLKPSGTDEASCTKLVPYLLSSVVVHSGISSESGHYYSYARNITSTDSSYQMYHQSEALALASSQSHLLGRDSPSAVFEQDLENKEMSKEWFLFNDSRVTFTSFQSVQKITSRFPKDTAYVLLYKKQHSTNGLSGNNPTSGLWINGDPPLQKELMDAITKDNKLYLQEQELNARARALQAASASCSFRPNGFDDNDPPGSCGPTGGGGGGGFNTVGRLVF
Method in brief: as §1

[4] = biological target: T3, USP39 (UniProt Q53GS9)
T3 sequence (whole entry): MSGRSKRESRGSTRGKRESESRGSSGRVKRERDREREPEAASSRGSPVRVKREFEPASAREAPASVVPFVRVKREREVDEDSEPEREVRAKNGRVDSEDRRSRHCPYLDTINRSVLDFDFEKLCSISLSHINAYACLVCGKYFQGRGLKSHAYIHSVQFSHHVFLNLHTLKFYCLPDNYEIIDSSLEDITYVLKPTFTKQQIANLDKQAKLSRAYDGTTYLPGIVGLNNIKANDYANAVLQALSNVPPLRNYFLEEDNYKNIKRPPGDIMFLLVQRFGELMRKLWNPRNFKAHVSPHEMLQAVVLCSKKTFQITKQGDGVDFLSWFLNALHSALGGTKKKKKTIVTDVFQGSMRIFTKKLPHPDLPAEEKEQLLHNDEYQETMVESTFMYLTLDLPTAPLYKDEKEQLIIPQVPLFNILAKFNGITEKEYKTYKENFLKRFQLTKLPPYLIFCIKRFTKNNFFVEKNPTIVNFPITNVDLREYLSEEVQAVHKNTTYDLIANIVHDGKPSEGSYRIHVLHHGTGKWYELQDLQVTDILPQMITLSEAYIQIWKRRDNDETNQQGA
Method in brief: as §1

[5] = biological target: T4, USP4 (UniProt Q13107)
T4 sequence (whole entry): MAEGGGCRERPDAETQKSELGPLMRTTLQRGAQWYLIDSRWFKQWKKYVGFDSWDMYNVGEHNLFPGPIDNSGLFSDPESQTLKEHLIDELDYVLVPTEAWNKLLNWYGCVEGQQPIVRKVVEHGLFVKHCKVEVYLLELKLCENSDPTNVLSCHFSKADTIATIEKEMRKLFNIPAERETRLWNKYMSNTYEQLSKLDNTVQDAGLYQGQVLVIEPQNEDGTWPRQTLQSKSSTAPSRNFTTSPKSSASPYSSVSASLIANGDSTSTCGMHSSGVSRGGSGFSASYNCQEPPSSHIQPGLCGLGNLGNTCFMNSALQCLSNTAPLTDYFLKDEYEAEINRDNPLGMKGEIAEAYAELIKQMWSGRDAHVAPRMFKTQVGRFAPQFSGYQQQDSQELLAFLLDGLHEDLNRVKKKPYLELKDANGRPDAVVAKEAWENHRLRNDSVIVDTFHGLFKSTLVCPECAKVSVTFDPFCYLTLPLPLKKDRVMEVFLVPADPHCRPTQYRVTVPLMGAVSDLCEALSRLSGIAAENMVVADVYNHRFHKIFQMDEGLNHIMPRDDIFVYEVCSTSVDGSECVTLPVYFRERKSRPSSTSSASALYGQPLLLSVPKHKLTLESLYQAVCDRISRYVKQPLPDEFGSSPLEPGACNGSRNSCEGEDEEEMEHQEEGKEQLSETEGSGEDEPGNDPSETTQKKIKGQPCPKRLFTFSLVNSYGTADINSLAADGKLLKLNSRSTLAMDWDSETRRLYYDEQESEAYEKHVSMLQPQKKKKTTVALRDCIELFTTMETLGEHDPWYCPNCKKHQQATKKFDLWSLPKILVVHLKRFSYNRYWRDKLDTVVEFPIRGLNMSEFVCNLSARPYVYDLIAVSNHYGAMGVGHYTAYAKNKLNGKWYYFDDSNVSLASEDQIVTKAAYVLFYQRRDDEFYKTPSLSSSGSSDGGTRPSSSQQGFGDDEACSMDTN
Method in brief: as §1

Measured: log2 ratio of Biotin-Ahx-Ub-VS probe labelling

Cc1c(NC(=O)CCl)c(=O)n(-c2ccccc2)n1C
inactive: [1] -0.0386 | [2] -0.0835 | [3] -0.177 | [4] -0.16 | [5] 0.0206
